# Screening data: PubChem, National Center for Advancing Translational Sciences (NCATS)
# TDP1 block: inhibitors of human tyrosyl-DNA phosphodiesterase TDP1; Q9NUW8; recombinant TDP1, AlphaScreen DNA substrate cleavage; Potency, µM (doses to about 130 µM), without a hit: top-dose activity change, negative = inhibition, usual class: inhibitors; 0.28% of 350,000 active; AID 485290; further: potency means the concentration at half of the fitted maximal effect; on the % scale 0 is the no-effect control and ±100 the full control effect; nearly all actives have a fitted effect of over 40% in size
# Target sequence (Q9NUW8 whole entry, looked up): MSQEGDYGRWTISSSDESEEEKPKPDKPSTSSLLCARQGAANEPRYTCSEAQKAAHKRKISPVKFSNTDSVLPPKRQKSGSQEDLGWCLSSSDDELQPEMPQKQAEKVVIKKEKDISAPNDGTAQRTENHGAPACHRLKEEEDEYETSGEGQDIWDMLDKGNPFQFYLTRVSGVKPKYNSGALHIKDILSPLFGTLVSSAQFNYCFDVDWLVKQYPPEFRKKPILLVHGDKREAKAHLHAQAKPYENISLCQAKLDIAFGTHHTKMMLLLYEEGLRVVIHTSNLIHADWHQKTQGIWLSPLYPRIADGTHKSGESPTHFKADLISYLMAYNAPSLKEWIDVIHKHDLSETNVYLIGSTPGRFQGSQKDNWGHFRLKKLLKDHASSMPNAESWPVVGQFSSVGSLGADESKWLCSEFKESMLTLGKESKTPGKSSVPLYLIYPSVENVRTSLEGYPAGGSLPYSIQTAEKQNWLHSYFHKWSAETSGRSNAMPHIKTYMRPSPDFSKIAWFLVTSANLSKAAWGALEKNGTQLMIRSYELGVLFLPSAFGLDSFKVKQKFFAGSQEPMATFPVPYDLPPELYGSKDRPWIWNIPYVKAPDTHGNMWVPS
#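 Tdp1 1 nM final; 15 min RT w/ cpd; substrate 15 nM, 5 min; beads 10 ug/ml, 10 min; AlphaScreen read. Neg ctrl: no enzyme.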
# DT40 TDP1 CPT: growth inhibition of DT40 Tdp1-/-;hTDP1 cells with camptothecin (screen for TDP1 inhibitors). chicken DT40 Tdp1-/-;hTDP1 cells + 20 nM CPT, ATP luminescence, 48 h. Potency, µM (doses to about 46.2 µM), without a hit: top-dose activity change, negative = growth inhibition, usual class: inhibitors. 12% of 420,000 active. AID 686979; further: potency means the concentration at half of the fitted maximal effect; on the % scale 0 is the no-effect control and ±100 the full control effect; nearly all actives have a fitted effect of over 55% in size
#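 Chicken DT40 Tdp1-/- cells complemented with human TDP1, 400 cells/well, exposed to compounds plus 20 nM camptothecin for at least 48 h at 37 C; viability read as ATP content by CellTiter-Glo luminescence.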
# TDP1 cell noCPT: qHTS for Inhibitors of human tyrosyl-DNA phosphodiesterase 1 (TDP1): qHTS in cells in absence of CPT; DT40 Tdp1-/- hTDP1 cells, no CPT, ATP luminescence, 48 h; Potency, µM (highest dose often 46.2 µM), for inactives: at the highest dose activity change, negative = growth inhibition, hits mostly inhibitors; AID 686978, 2013; 15% of 420,000 active; further: potency means the concentration at half of the fitted maximal effect; on the % scale 0 is the no-effect control and ±100 the full control effect; nearly all actives have a fitted effect of over 55% in size
#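 Seeded 400 DT40-hTDP1 cells/well (vehicle DMSO, no 20 nM CPT); pinned compounds; ≥48 hr at 37 °C; CellTiter-Glo luminescence as viability measure.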
# HepG2 tox: kills HepG2 cells in TGF-b inhibitor counter-screen; Potency, µM (top dose mostly 46.1 µM), for the others: at the top dose activity change, negative = cytotoxicity, hits mostly cytotoxic; HepG2 CAGA-GFP viability, ATP luminescence, 18 h; 0.76% of 410,000 active; further: potency means the concentration at half of the fitted maximal effect
#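 CellTiter-Glo luminescence gave cytotoxicity after 18 hours at 37 degrees C. The cells were HepG2 CAGA-GFP in 1% FBS DMEM, stimulated with 500 pg/mL TGF-beta after compound addition. %Activity was normalised to no-cell wells (complete cell-killing) and DMSO (no toxicity), and curves were fitted and classified.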
# TGFb inhibitor: TGF-b pathway inhibition. HepG2 CAGA-GFP TGF-b/SMAD3 reporter, GFP fluorescence, 18 h; TGF-beta stimulated, 500 pg/mL final. Potency, µM (doses to about 46.1 µM), without a hit: top-dose activity, negative = inhibition, hits mostly inhibitors. 1.2% of 410,000 active. AID 588855; further: potency means the concentration at half of the fitted maximal effect; on the % scale 0 is the no-effect control and ±100 the full control effect; nearly all actives have a fitted effect of over 65% in size
#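 First, reporter cells (HEPG2 CAGA-GFP) rested 2 h at 37 degrees C. Next, compounds were pinned in and TGF-beta added to 500 pg/mL final. After 18 h, GFP was imaged per cell and summed per well.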
# IL1B secr inh: inhibitors of inflammasome signaling (IL-1 beta secretion); activity change, % at 57.5 µM; THP-1 LPS/ATP IL-1B secretion, AlphaLISA, 16 h; active compounds read low; 4.7% of 360,000 active; in the data active means activity change below about -50%; inconclusive means mostly about -30% to -49%; further: on the % scale 0 is the no-effect control and ±100 the full control effect
#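 THP-1 cells pretreated 1 hr with compounds (up to 57.5 uM final), then stimulated with LPS (250 ng/mL final) plus ATP (1.25 mM final); secreted IL-1B measured by AlphaLISA after 16 hr, decreased signal indicating inhibition.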
# The depositor's hits bear a star; ? = inconclusive; . = no result given; [ ] = another dose, or the depositor's remark. A selection: hits, their analogues and other compounds. The true share with any hit is near 18%. Unless noted, the call rests on the fitted dose curve; in most records, active means well fitted curve in the direction sought with a large enough effect; inconclusive means small, poorly fitted or top-dose-only effect, or another doubt; inactive means no such curve, though single readings can be large; an effect the other way counts as inactive or inconclusive.
SMILES,TDP1 block,DT40 TDP1 CPT,TDP1 cell noCPT,HepG2 tox,TGFb inhibitor,IL1B secr inh
O=C(Nc1ccc([N+](=O)[O-])cc1Cl)c1cc(Br)ccc1O,4%,0.79µM*,0.45µM*,-8%,?,.
O=C(C[n+]1cccc(NC(=O)c2ccccc2)c1)c1ccccc1,5%,-1%,?,-14%,9%,18
c1ccc(CSc2ccc3nnc(-c4ccccn4)n3n2)cc1,5%,?,21µM*,-36%,?,25
CCN1CCN(c2ccc(NC(=O)COc3ccc([N+](=O)[O-])cc3)cc2)CC1,3%,?,?,-8%,7%,0
C/C=C/CC(C)C(O)C1C(=O)NC(CC)C(=O)N(C)CC(=O)N(C)C(CC(C)C)C(=O)NC(C(C)C)C(=O)N(C)C(CC(C)C)C(=O)NC(C)C(=O)NC(C)C(=O)N(C)C(CC(C)C)C(=O)N(C)C(CC(C)C)C(=O)N(C)C(C(C)C)C(=O)N1C (centres undefined),10%,.,.,.,.,.
CSc1ccc2cc(CNCc3ccccc3F)c(N3CCCC(CO)C3)nc2c1 (centres undefined),.,-6%[9.04 µM],-12%,.,.,.
Cc1ccccc1OCC(O)CO (centres undefined),10%[56.1 µM],10%,3%,.,.,.
CCn1c(Cn2nnc(-c3ccccc3)n2)nnc1SCC(=O)N1CCOCC1,-2%,-3%,0%,26%,8%,-6
CCc1cc(=O)oc2c3c(cc(OCC(=O)NCCCCCC(=O)O)c12)OC(C)(C)CC3,.,3%,12%,6%,9%,11
O=C1N/C(=N/O)S/C1=C/c1cccc([N+](=O)[O-])c1,2%,10%,-5%,8%,12%,-15
CCc1noc(C)c1C(=O)Nc1nnc(C(CC)CC)s1,0%,-3%,4%,-32%,1%,31
COc1ccc(CN2C(=O)CSCC2=O)cc1OC,.,2%,4%,1%,-3%,4
COC(=O)c1cn(N(C)c2ncc(C(F)(F)F)cc2Cl)c(=O)c2ccccc12,4%,?,?,3%,20%,29
Nc1ccc(Sc2ccccc2CC(=O)O)cc1,0%,.,.,.,.,.
Cc1ccccc1-c1nc(NCCN2CCOCC2)c2ccccc2n1,7.9µM*,-11%,-22%,.,.,.
CCc1nc2ccc(C(=O)N3CCN(c4ccc([N+](=O)[O-])cc4)CC3)cc2nc1CC,5%,16µM*,?,-18%,?,?
C=CCOc1ccc(C2NC(=O)c3ccccc3O2)cc1 (centres undefined),.,-6%,-8%,0%,0%,-15
CCOC(=O)OCC1OC(c2ccccc2)C=CC1Oc1cccc(N(C)C)c1 (centres undefined),11%[21 µM],.,.,.,.,.
Oc1ccc(Br)cc1CNc1cnc2ccccc2c1,4%,?,?,13µM*,?,-2
CC(=O)Nc1ccc(NC(=O)c2cccc3c2-c2ccccc2C3=O)cc1,-3%,21µM*,18µM*,-24%,?,6
O=C(Nc1ccccc1)Nc1cccc(NC(=O)Nc2ccccc2)c1F,.,4%,-2%,-36%,0%,20
Cc1ccc(S(=O)(=O)N/N=C/c2c(F)cccc2Cl)cc1,3%,16µM*,?,-17%,-2%,16
Nc1ncnc2c1c(-c1ccc(Oc3ccccc3)cc1)cn2C1CCCC1,18%,?,18µM*,-70%,22µM*,56
CSc1cccc(NC(=S)N2CCCN(Cc3ccc(F)cc3)C2)c1,6%,?,?,-38%,?,-52*
COc1ccc(-c2noc(N3CCC(C(=O)Nc4ccccc4Cl)CC3)n2)cc1,.,?,?,-11%,-7%,-11
SMILES,TDP1 block,DT40 TDP1 CPT,TDP1 cell noCPT,HepG2 tox,TGFb inhibitor,IL1B secr inh
Cc1c(C(=O)Nc2ccccc2)oc2c1C(=O)CC(C)(C)C2,5%,-29%,-23%,-5%,-17%,-23
C[C@H]1COC(=O)[C@H](Cc2ccc(F)cc2)C/C=C\C[C@H](CC(=O)N(CCO)Cc2ccccc2)C(=O)N1,1%,?,?,3%,-7%,-1
Cc1cc(Br)cc(/C=N/NC(=O)c2ccc3c(c2)OCO3)c1O,.,18µM*,23µM*,1.8µM*,5.6µM*,69
CCC(O)CC(C(=O)NNc1ccccc1)C(=O)NNc1ccccc1 (centres undefined),3%,23%,-1%,2%,1%,1
COC(=O)[C@]12CCCCC=C1N(Cc1cccc3ccccc13)C(=O)[C@H](CC(=O)NCc1cccs1)C2,.,?,?,.,.,-60*
CCc1cccc(NC(=O)c2cc3c(s2)-c2ccccc2OC3)c1,-15%,.,.,-22%,?,.
COc1cc(NC(=O)c2cc(-c3cc(F)ccc3OC(C)C)n[nH]2)cc(OC)c1OC,.,?,16µM*,-12%,9%,?
O=S1(=O)CC(N2CCC(Cc3ccccc3)CC2)CN1C1CCCC1 (centres undefined),.,?,?,-21%,?,14
CCCCN(CC)S(=O)(=O)c1ccc(C(=O)Nc2nnc(CSC)o2)cc1,11%,?,15µM*,-36%,-5%,29
O=C(CCCCn1c(=O)c2ccccc2n(Cc2cccc(Cl)c2)c1=O)NCc1ccc2c(c1)OCO2,6%,?,12µM*,4%,-2%,.
Cc1cc(Cl)ccc1OCC(=O)Nc1ccncc1,.,?,5.8µM*,-1%,?,?
CN(C)C(=O)CCc1ccc2c3c([nH]c2c1)[C@]1(C)[C@@H](C(=O)N2CCCCC2)C[C@H](CC(=O)NCC24CC5CC(CC(C5)C2)C4)C(=O)N1CC3,2%[56.1 µM],9.2µM*,13µM*,-4%,?,?
Cc1cc(N(C)/N=C/c2ccccc2O)nc(-c2ccccc2O)n1,3%,5.8µM*,4.1µM*,-3%,23%,30
N#Cc1ccccc1OCC(=O)NC(=O)NC1CCS(=O)(=O)C1 (centres undefined),0%,-26%,-15%,-9%,9%,4
COC(=O)[C@@H]1C[C@@]2(O)[C@@H](O)[C@@H](O)[C@@H](O)C[C@H]2N1CC1CC1,2%,.,.,.,.,.
COc1ccc2c(c1)CCc1c(C(=O)N3CC4(C)CC3CC(C)(C)C4)noc1-2 (centres undefined),5%,16µM*,?,-45%,?,-22
Cc1ccc(OCC(=O)c2cc(C)c(C)cc2C)c([N+](=O)[O-])n1,-5%,3.7µM*,8.2µM*,-32%,11µM*,36
CCC(=O)Nc1ccc(S(=O)(=O)NCc2cccn2Cc2cccc(C)c2)cc1,9%,21µM*,23µM*,-18%,?,.
